In PubChem BioAssay AID1159580 (chemical genetic matrix, 2015):
Hit rate of the full screen: of about 5,500 compounds, about 2,000 (36%) were called active. Inconclusive results (about 18%) are left out. The list shows a part of the results. A number with no mark means an inactive call. Rule as the data show it: active = normalized growth mostly below about 0.91 (no sharp cut-off); inconclusive = no clear call, values can overlap the other calls; inactive = mostly above about 0.92.

Experiment: chemical genetic growth profiling, strain panel (AID 1159580);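 also: tested at 20 µM; growth read once vehicle control cultures reached saturation at 30 °C; 1 = growth at the plate median or of vehicle wells; lower values mean less growth of the strain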
Conditions: growth OD

## COC(=O)NC(=S)Nc1ccccc1NC(=S)NC(=O)OC
S. cerevisiae deletion strains, locus YJR075W, strain HOC1, active compounds read low
  normalized growth: 1.01
S. cerevisiae deletion strains, locus YKL009W, strain mrt4, active compounds read low
  normalized growth: 0.995
S. cerevisiae deletion strains, locus YKL068W, active compounds read low
  normalized growth: 0.996
S. cerevisiae deletion strains, locus YKL085W, strain MDH1 (second series), active compounds read low
  normalized growth: 1
S. cerevisiae deletion strains, locus YKL085W, strain MDH1, active compounds read low
  normalized growth: 1
S. cerevisiae deletion strains, locus YKL160W, strain elf1, active compounds read low
  normalized growth: 0.952
S. cerevisiae deletion strains, locus YKL190W, strain CNB1, active compounds read low
  normalized growth: 1.01
S. cerevisiae deletion strains, locus YKR001C, strain vps1, active compounds read low
  normalized growth: 0.991
S. cerevisiae deletion strains, locus YKR026C, strain gcn3, active compounds read low
  normalized growth: 0.974
S. cerevisiae deletion strains, locus YKR091W, strain srl3, active compounds read low
  normalized growth: 0.97
S. cerevisiae deletion strains, locus YLL001W, strain dnm1, active compounds read low
  normalized growth: 0.972
S. cerevisiae deletion strains, locus YLL026W, active compounds read low
  normalized growth: 0.981
S. cerevisiae deletion strains, locus YLL041C, strain sdh2, active compounds read low
  normalized growth: 0.978
S. cerevisiae deletion strains, locus YLR027C, strain aat2, active compounds read low
  normalized growth: 0.975
S. cerevisiae deletion strains, locus YLR039C, strain RIC1, active compounds read low
  normalized growth: 1.02
S. cerevisiae deletion strains, locus YLR058C, strain SHM2, active compounds read low
  normalized growth: 1
S. cerevisiae deletion strains, locus YLR102C, strain apc9, active compounds read low
  normalized growth: 1.01
S. cerevisiae deletion strains, locus YLR113W, strain HOG1, active compounds read low
  normalized growth: 0.983
S. cerevisiae deletion strains, locus YLR221C, strain rsa3, active compounds read low
  normalized growth: 0.974
S. cerevisiae deletion strains, locus YLR258W, strain gsy2, active compounds read low
  normalized growth: 0.985
S. cerevisiae deletion strains, locus YLR262C, strain YPT6 (second series), active compounds read low
  normalized growth: 0.987
S. cerevisiae deletion strains, locus YLR262C, strain YPT6, active compounds read low
  normalized growth: 0.989
S. cerevisiae deletion strains, locus YLR268W, strain sec22, active compounds read low
  normalized growth: 1.07
S. cerevisiae deletion strains, locus YLR320W, strain mms22, active compounds read low
  normalized growth: 0.856 (active)
S. cerevisiae deletion strains, locus YLR330W, strain CHS5, active compounds read low
  normalized growth: 1
S. cerevisiae deletion strains, locus YLR342W, strain FKS1 (second series), active compounds read low
  normalized growth: 0.988
S. cerevisiae deletion strains, locus YLR342W, strain FKS1, active compounds read low
  normalized growth: 0.97
S. cerevisiae deletion strains, locus YLR357W, strain rsc2, active compounds read low
  normalized growth: 0.92
S. cerevisiae deletion strains, locus YLR370C, strain arc18, active compounds read low
  normalized growth: 0.98
S. cerevisiae deletion strains, locus YLR371W, strain rom2, active compounds read low
  normalized growth: 1.02
S. cerevisiae deletion strains, locus YLR384C, strain iki3, active compounds read low
  normalized growth: 0.964
S. cerevisiae deletion strains, locus YLR418C, strain cdc73, active compounds read low
  normalized growth: 0.972
S. cerevisiae deletion strains, locus YML016C, strain PPZ1, active compounds read low
  normalized growth: 1
S. cerevisiae deletion strains, locus YML032C, strain rad52, active compounds read low
  normalized growth: 1.05
S. cerevisiae deletion strains, locus YML120C, strain ndi1, active compounds read low
  normalized growth: 0.97
S. cerevisiae deletion strains, locus YML124C, strain tub3, active compounds read low
  normalized growth: 1
S. cerevisiae deletion strains, locus YMR058W, strain fet3, active compounds read low
  normalized growth: 0.957
S. cerevisiae deletion strains, locus YMR078C, strain ctf18, active compounds read low
  normalized growth: 1.02
S. cerevisiae deletion strains, locus YMR125W, strain sto1, active compounds read low
  normalized growth: 0.974
S. cerevisiae deletion strains, locus YMR129W, active compounds read low
  normalized growth: 0.98
S. cerevisiae deletion strains, locus YMR205C, strain PFK2, active compounds read low
  normalized growth: 0.97
S. cerevisiae deletion strains, locus YMR223W, strain ubp8, active compounds read low
  normalized growth: 0.978
S. cerevisiae deletion strains, locus YMR231W, strain pep5, active compounds read low
  normalized growth: 0.993
S. cerevisiae deletion strains, locus YMR263W, strain SAP30, active compounds read low
  normalized growth: 1.02
S. cerevisiae deletion strains, locus YMR307W, strain GAS1, active compounds read low
  normalized growth: 0.983
S. cerevisiae deletion strains, locus YNL067W, strain RPL9B, active compounds read low
  normalized growth: 1.02
S. cerevisiae deletion strains, locus YNL071W, strain lat1, active compounds read low
  normalized growth: 0.772 (active)
S. cerevisiae deletion strains, locus YNL128W, strain TEP1, active compounds read low
  normalized growth: 1.01
S. cerevisiae deletion strains, locus YNL153C, strain GIM3, active compounds read low
  normalized growth: 0.99
S. cerevisiae deletion strains, locus YNL183C, strain NPR1, active compounds read low
  normalized growth: 0.902
S. cerevisiae deletion strains, locus YNL209W, strain ssb2, active compounds read low
  normalized growth: 1.01
S. cerevisiae deletion strains, locus YNL233W, strain BNI4, active compounds read low
  normalized growth: 1.03
S. cerevisiae deletion strains, locus YNL248C, strain rpa49, active compounds read low
  normalized growth: 0.93
S. cerevisiae deletion strains, locus YNL250W, strain rad50, active compounds read low
  normalized growth: 0.989
S. cerevisiae deletion strains, locus YNL271C, strain bni1, active compounds read low
  normalized growth: 1.01
S. cerevisiae deletion strains, locus YNL298W, strain CLA4, active compounds read low
  normalized growth: 0.978
S. cerevisiae deletion strains, locus YNL307C, strain MCK1, active compounds read low
  normalized growth: 0.986
S. cerevisiae deletion strains, locus YNL322C, strain KRE1 (second series), active compounds read low
  normalized growth: 0.985
S. cerevisiae deletion strains, locus YNL322C, strain KRE1, active compounds read low
  normalized growth: 0.998
S. cerevisiae deletion strains, locus YNR049C, strain mso1, active compounds read low
  normalized growth: 0.99
S. cerevisiae deletion strains, locus YNR052C, strain pop2, active compounds read low
  normalized growth: 1.01
S. cerevisiae deletion strains, locus YOL006C, strain TOP1, active compounds read low
  normalized growth: 1.09
S. cerevisiae deletion strains, locus YOL012C, strain htz1
  normalized growth: 1.25
S. cerevisiae deletion strains, locus YOL147C, strain pex11, active compounds read low
  normalized growth: 1.01
S. cerevisiae deletion strains, locus YOR001W, strain rrp6, active compounds read low
  normalized growth: 0.986
S. cerevisiae deletion strains, locus YOR061W, strain CKA2, active compounds read low
  normalized growth: 1.01
S. cerevisiae deletion strains, locus YOR069W, strain VPS5, active compounds read low
  normalized growth: 1.01
S. cerevisiae deletion strains, locus YOR070C, strain gyp1, active compounds read low
  normalized growth: 0.985
S. cerevisiae deletion strains, locus YOR080W, strain dia2, active compounds read low
  normalized growth: 1.01
S. cerevisiae deletion strains, locus YOR083W, strain WHI5, active compounds read low
  normalized growth: 0.97
S. cerevisiae deletion strains, locus YOR106W, strain vam3, active compounds read low
  normalized growth: 0.887
S. cerevisiae deletion strains, locus YOR136W, strain idh2, active compounds read low
  normalized growth: 0.999
S. cerevisiae deletion strains, locus YOR144C, strain elg1, active compounds read low
  normalized growth: 1.01
S. cerevisiae deletion strains, locus YOR184W, strain ser1, active compounds read low
  normalized growth: 1.01
S. cerevisiae deletion strains, locus YOR231W, strain MKK1, active compounds read low
  normalized growth: 0.986
S. cerevisiae deletion strains, locus YOR265W, strain rbl2, active compounds read low
  normalized growth: 1
S. cerevisiae deletion strains, locus YOR270C, strain vph1, active compounds read low
  normalized growth: 0.858
S. cerevisiae deletion strains, locus YOR290C, strain snf2, active compounds read low
  normalized growth: 0.959
S. cerevisiae deletion strains, locus YOR316C, strain cot1, active compounds read low
  normalized growth: 1.01
S. cerevisiae deletion strains, locus YPL051W, strain arl3, active compounds read low
  normalized growth: 0.957
S. cerevisiae deletion strains, locus YPL055C, strain LGE1, active compounds read low
  normalized growth: 0.98
S. cerevisiae deletion strains, locus YPL078C, strain atp4, active compounds read low
  normalized growth: 0.989
S. cerevisiae deletion strains, locus YPL106C, strain sse1, active compounds read low
  normalized growth: 0.998
S. cerevisiae deletion strains, locus YPL240C, strain hsp82, active compounds read low
  normalized growth: 1
S. cerevisiae deletion strains, locus YPL241C, strain CIN2, active compounds read low
  normalized growth: 1.01
S. cerevisiae deletion strains, locus YPL256C, strain CLN2, active compounds read low
  normalized growth: 1.01
S. cerevisiae deletion strains, locus YPR119W, strain clb2, active compounds read low
  normalized growth: 1.02
S. cerevisiae deletion strains, locus YPR141C, strain kar3, active compounds read low
  normalized growth: 0.994
S. cerevisiae deletion strains, locus YPR163C, strain tif3, active compounds read low
  normalized growth: 1.03
S. cerevisiae deletion strains, locus YPR167C, strain met16, active compounds read low
  normalized growth: 1.01
S. cerevisiae deletion strains, strain wtn01, active compounds read low
  normalized growth: 1.02
S. cerevisiae strains, strain wild type, active compounds read low
  normalized growth: 0.996
